# Assay: binders of probe aFSTL3 on microarray, primary screen, stem cell growth factor project, biochemical, small-molecule microarray, fluorescence 635/667 (AID 1064);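 also: measures binding of the biotinylated anti-FSTL3 antibody to printed compounds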
# Conditions: higher = more signal
row,SMILES,composite z-score
1,COc1ccc(NC(=O)O[C@H]2[C@H](OC(=O)c3cc4ccccc4[nH]3)[C@@H](OC(=O)c3cc4ccccc4[nH]3)[C@@H](OC)O[C@@H]2CO)cc1,-0.147
2,C=C(CCCC)C(=O)CC[C@H](OC(=O)c1cccnc1)c1ccc(OCCO)cc1,0.242
3,C=CCN1C(=O)[C@]2(Cc3ccccc3)N=C(c3ccc(OCCCO)cc3)O[C@@H]2c2ccccc21,-0.0832
4,CC(=O)NCCCC[C@@H]1NC(=O)[C@H]2C[C@@H](C(=O)NCCCCCNC(=O)CS)[C@@H](c3ccc(O)cc3)N2C1=O,0.894
5,C=CCC(OC(C)=O)[C@@H]1[C@@H](N(Cc2cc3ccccc3o2)C(=O)Cc2ccc(OC)cc2)c2cc(OCCCO)ccc2N1C(=O)c1ccc2ccccc2c1 (stereo not given in full),0.0894
6,CC(c1ccccc1)C(O)C1C=CC2C(=O)N(c3ccccc3)C(=O)C2N1Nc1ccccc1 (stereo not given),-0.245
7,COc1ccc([C@H]2C[C@H]3C(Br)=C[C@@]2(CO)C(=O)[C@]32CO2)cc1,-0.035
8,COCCOC(=O)N1C(=O)[C@@]2(c3cc(C#CCCO)ccc31)[C@H](c1ccc(OCCO)cc1)N1[C@H](c3ccccc3)[C@H](c3ccccc3)OC(=O)[C@H]1[C@@H]2C(N)=O,-0.139
9,CCCCN1CC=CC23O[C@@H]4/C=C\CCCOC(=O)C4[C@H]2C(=O)N(CCCCCO)[C@@H]3C1=O (stereo not given in full),0.485
10,NCCCCCCNC(=O)[C@H]1C[C@H]2C(=O)N[C@@H](Cc3ccccc3)C(=O)N2[C@H]1c1cccc(OCCO)c1,0.135
11,COc1ccc([Si](C)(C)[C@@H]2[C@@H](CCn3cc(CCO)nn3)O[C@]3(C(=O)N(Cc4cccc(N5C(=O)c6cccc7cccc5c67)c4)c4ccccc43)[C@H]2C)cc1,-0.429
12,CC(=O)Nc1cc(Br)ccc1C(=O)NCc1ccccc1,-0.16
13,CCCCCN1CC=CC23O[C@@H]4C=CCOC(=O)[C@@H]4[C@H]2C(=O)N(C(C)CO)[C@@H]3C1=O (stereo not given in full),0.484
14,CCOC(=O)C1=C[C@@H](C(C)C)N(S(=O)(=O)c2ccc(C)cc2)[C@H]1c1ccccc1F,-0.487
15,CS(=O)(=O)CCOC(=O)C1=CC(CCCO)=CC(C2CC2)N(Cc2cc3c(cc2Br)OCO3)C=C1C(=O)OCCS(C)(=O)=O (stereo not given),-0.0672
16,Cc1c(NC(=O)/C(C#N)=C/c2cccc([N+](=O)[O-])c2)c(=O)n(-c2ccccc2)n1C,-0.365
17,C=CCN1Cc2ccccc2[C@@H]2OC(c3ccc(OCCCO)cc3)=N[C@]2(CCS(=O)(=O)c2ccccc2)C1=O,0.189
18,C=CCNC(=O)[C@@H]1[C@H]2C(=O)O[C@H](c3ccccc3)[C@H](c3ccccc3)N2[C@H](c2ccc(OCCO)cc2)[C@@]12C(=O)N(C(=O)OCCOC)c1ccc(C#CCC(C(=O)OC)C(=O)OC)cc12,-0.426

row,SMILES,composite z-score
1,CN1C(=O)C2C=CC(C(O)C=Cc3ccc([N+](=O)[O-])cc3)N(Nc3ccccc3)C2C1=O (stereo not given),-0.283
2,COCCOC(=O)N1C(=O)[C@@]2(c3cc(C#CC4=CCCCC4)ccc31)[C@H](c1ccc(OCCO)cc1)N1[C@H](c3ccccc3)[C@H](c3ccccc3)OC(=O)[C@H]1[C@@H]2C(=O)N1CCc2cc(OC)c(OC)cc2C1,-0.16
3,CC(C)CN1C(=O)[C@@]2(c3ccc([N+](=O)[O-])cc3)CC(=O)N(C3CCCCC3)[C@@H]2c2ccc(CO)cc21,0.206
4,C#CCN1[C@H](/C=C/C2CC2)[C@H](Cc2ccccc2)OC(=O)[C@@H]1Cc1ccccc1,-0.413
5,COc1ccccc1CN1C(=O)c2ccccc2[C@@]2(Cc3ccccc3N(CCCN(C)C)C2=O)[C@@H]1c1ccc(CO)cc1,-0.302
6,COC(=O)[C@@]1(CCC(=O)OC(C)(C)C)N=C(c2ccc(OCCCO)cc2)O[C@H]1c1ccccc1,0.579
7,O=C(O)[C@@]1(CCS(=O)(=O)c2ccccc2)N=C(c2ccc(OCCCO)cc2)O[C@H]1c1ccccc1,0.132
8,C=CCN(Cc1ccccc1)C(=O)C(c1cccs1)N(C(=O)/C=C\C(=O)O)c1ccc(CCOCCO)cc1 (stereo not given),0.146
9,CC(C)NC(=O)[C@@H]1c2ccccc2C(=O)N(C(C)C)[C@H]1c1ccc(CO)cc1,0.473
10,C=CCC(OC(C)=O)[C@@H]1[C@@H](N(Cc2ccc(-c3cccc(C(F)(F)F)c3)o2)C(=O)c2cccc3ccccc23)c2cc(OCCCO)ccc2N1C(=O)Cc1ccc2ccccc2c1 (stereo not given in full),-0.0817
11,COc1ccc([Si](C)(C)[C@@H]2[C@@H](CCn3cc([C@H](O)c4ccccc4)nn3)O[C@]3(C(=O)N(Cc4cccc(N5CCC5=O)c4)c4ccccc43)[C@H]2C)cc1,-0.0168
12,O=C(NCCN1CCOCC1)[C@@H]1c2ccccc2C(=O)N(Cc2cc(C(F)(F)F)cc(C(F)(F)F)c2)[C@H]1c1ccc(CO)cc1,0.284
13,C=C(CCCC)/C(=C/C[C@H](OC(C)=O)c1ccccc1OCCO)c1cnc2ccccc2c1,-0.279
14,COC(=O)[C@@]1(Cc2ccc(OC)cc2)[C@H]2c3cc(C(=O)N4CCCC4)n(CCc4ccc(O)c(O)c4)c3C[C@H]2CN1C(=O)c1ccccc1,1.65
15,Cc1ccc(S[C@]2(C(=O)NCC(C)C)CC(=O)N(Cc3cc(C(F)(F)F)cc(C(F)(F)F)c3)[C@@H]2c2ccc(CO)cc2)cc1,0.436
16,O=C(NC1CC1)[C@@H]1c2ccccc2C(=O)N(C2Cc3ccccc3C2)[C@H]1c1ccc(CO)cc1,-0.549
17,O=C1OCCC=C[C@H]2OC34C=CCN(CCN5CCOCC5)C(=O)[C@H]3N(CCCCCO)C(=O)[C@@H]4C12 (stereo not given in full),-0.391

# Reference: PubChem BioAssay
